# Screening data: PubChem BioAssay, several laboratories
# In the library only some 4.1% were active in any assay of this set; here they are far more common.
# BH1578 lux ind: inducers of Vibrio cholerae quorum light production without autoinducers, primary screen, BH1578 luxS cqsA deficient, single point | hit rate 0.16% among 350,000 | activation, % at 18.7 µM | V. cholerae BH1578 lux reporter, luminescence, 6 h | AID 588436, 2011; in the data active means activation mostly above about 9.7%, no sharp cut-off
# Mtb UGM inh: M. tuberculosis UGM enzyme inhibitors, primary screen, biochemical, fluorescence polarization, single point | UDP-galactopyranose mutase (Mycobacterium tuberculosis (strain ATCC 25618 / H37Rv)), … | purified UGM, fluorescence polarization probe displacement | inhibition, % at 10 µM | hit rate 0.06% among 320,000 | AID 504406, 2011; in the data active means inhibition above about 10%, passing the limit was not always enough
# Mtb FBA inh: Mtb FBA enzyme inhibitors, primary screen, biochemical, fluorescence, strain H37Rv; hit rate 2.3% among 360,000; AID 588726, 2011; purified M. tuberculosis FBA, fluorescence read-out; inhibition, % at 1 µM; Fructose-bisphosphate aldolase (Mycobacterium tuberculosis (strain ATCC 25618 / H37Rv)), …;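 further: 0% = vehicle and 100% = reference inhibitor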
# Target sequence (P9WQA3 whole entry, looked up): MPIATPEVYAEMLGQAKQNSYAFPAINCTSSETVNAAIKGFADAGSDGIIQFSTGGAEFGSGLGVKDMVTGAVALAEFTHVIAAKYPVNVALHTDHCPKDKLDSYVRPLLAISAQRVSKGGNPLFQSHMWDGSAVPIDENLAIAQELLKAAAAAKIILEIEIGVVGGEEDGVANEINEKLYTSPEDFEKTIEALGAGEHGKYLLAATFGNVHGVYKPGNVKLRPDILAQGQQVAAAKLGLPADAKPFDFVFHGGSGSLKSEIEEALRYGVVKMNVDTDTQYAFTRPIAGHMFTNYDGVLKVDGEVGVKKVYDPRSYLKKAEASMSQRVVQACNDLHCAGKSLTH
# GDH-TPI counter-1: GDH-TPI coupling enzyme inhibitors, primary screen, artefact control for M. tuberculosis FBA inhibitor project, biochemical, absorbance, full deck. hit rate 1.2% among 360,000. AID 588335, 2011. GDH-TPI coupled enzyme counterscreen, NADH absorbance. inhibition, % at 4.8 µM; in the data active means inhibition above about 30%;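 further: 0% = DMSO wells and 100% = wells lacking the enzyme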
# RecA splice inh: Mtb RecA intein splicing inhibitors, primary screen, biochemical, fluorescence, HTS. Protein RecA (Mycobacterium tuberculosis (strain ATCC 25618 / H37Rv)), P9WHJ3. cell-free RecA intein splicing. inhibition, % (no concentration beside the values). hit rate 0.75% among 290,000; in the data active means inhibition above about 30%;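 further: 0% = vehicle wells and 100% = reference inhibitor control wells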
# Rv3671c inh: Rv3671c serine protease inhibitors, primary screen, biochemical, fluorescence polarization, M. tuberculosis H37Rv | P9WHR9 | inhibition, % at 5.96 µM | hit rate 0.048% among 320,000 | AID 2606, 2010; in the data active means inhibition above about 38%;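 further: extracellular domain of Rv3671c used as enzyme; 0% = enzyme with DMSO and 100% = no enzyme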
# Mtb FBA inh conf: M. tuberculosis aldolase blockers, biochemical, fluorescence, strain H37Rv, confirmation | shares compounds with Mtb FBA inh | purified M. tuberculosis FBA, fluorescence read-out | inhibition, % at 1 µM | hit rate 78% among 5,600;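 further: 0% = vehicle wells and 100% = reference inhibitor wells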
# GDH-TPI counter-2: GDH-TPI coupling enzyme inhibitors, artefact control for M. tuberculosis FBA inhibitor project, biochemical, fluorescence, high throughput; hit rate 81% among 5,600; inhibition, % at 1 µM; shares compounds with Mtb FBA inh; AID 652141, 2013; GDH-TPI coupled enzyme counterscreen; in the data active means inhibition above about 10%
# * hit, by the source's call; i = inactive; . = no result shown; + = active, no number. Unless noted, no stated cut-off is given here; in the data, active means inhibition above about 27%; inactive means the rest.
SMILES,BH1578 lux ind,Mtb UGM inh,Mtb FBA inh,GDH-TPI counter-1,RecA splice inh,Rv3671c inh,Mtb FBA inh conf,GDH-TPI counter-2
CN1CCN(c2ncnc3c2ncn3[C@H]2CN(Cc3ccc4c(c3)OCO4)C[C@@H](CO)O2)CC1,i,.,4.8,7.4,.,.,.,.
CC(C)CCNC(=O)C(c1ccc(O)cc1)N(Cc1ccco1)C(=O)CCC(=O)Nc1nccs1 (stereo unspecified),-0.9,3.9,0.5,-6.8,-0.3,7.8,.,.
CCOC(=O)COc1c(-c2ccc(OC)cc2)oc2ccccc2c1=O,4.5,-0.1,67.6*,42.9*,4.6,5.8,+,+
N#Cc1nc(-c2ccc(OCc3ccccc3)cc2)oc1N1CCC(C(N)=O)CC1,i,1.0,24.0,10.4,-2.4,-11.8,.,.
CCCC(=O)Nc1ccc(-c2nc3cc(C)c(C)cc3o2)cc1,-2.8,4.9,87.0*,23.7,2.1,-52.7,40.2*,40.0*
C=CCOc1c(CNc2cccc(C(=O)O)c2)cccc1OC,0.3,.,29.2*,-4.2,-2.4,0.5,39.5*,52.7*
Cc1ccc(CN2CCSc3ccc(C(=O)NC4CCN(Cc5ccccc5)CC4)cc32)cc1,0.4,-1.1,10.3,9.2,-2.4,-10.4,.,.
CCOc1ccc(C(=O)NCC(=O)OCc2csc(-c3ccccc3)n2)cc1,0.4,5.8,28.6*,7.7,0.9,-13.2,193.8*,165.9*
O=C1Nc2ccccc2O/C1=C\c1ccccc1,-0.5,-4.7,29.6*,16.4,-2.6,5.3,160.0*,102.4*
COc1ccccc1Oc1ccc(S(=O)(=O)N2CCOCC2)cc1S(=O)(=O)N1CCOCC1,.,0.7,0.0,-5.2,2.0,8.4,.,.
CCOc1c2ccc(C(=O)NCc3ccc(C(F)(F)F)cc3C(F)(F)F)cc2nn1C,-7.1,-2.1,59.8*,3.1,1.2,0.8,127.5*,104.0*
CSc1ccccc1C(=O)OCC(=O)Nc1c(C)n(C)n(-c2ccccc2)c1=O,-0.8,.,0.4,-0.9,.,.,.,.
COCCCNC(=S)N(CCCO)Cc1cc2cc3c(cc2[nH]c1=O)OCCO3,0.7,2.5,15.7,24.3,-0.3,-5.7,.,.
O=C(NCc1ccc(F)cc1)C(=O)NCC1OCCN1S(=O)(=O)c1cc(F)ccc1F (stereo unspecified),-0.4,.,1.4,11.9,.,.,.,.
COc1ccc([C@@H]2CC=C(C(=O)O)CN2S(=O)(=O)c2ccc(C)cc2)cc1OC,-0.4,-0.5,-0.8,7.6,.,-3.4,.,.
Nc1c(-c2cccc(Cl)c2)cnn1-c1cccc(C(F)(F)F)c1,.,-1.1,-0.4,-8.0,12.0,-1.7,.,.
Cc1ccccc1CC(=O)Nc1ccc2c(C)cc(=O)oc2c1,-0.8,-3.2,93.7*,2.6,-1.2,-0.4,7.0,7.0
O=C(Nc1c(-c2ccccc2)nc2ncccn12)c1cc2ccccc2oc1=O,-0.1,-0.6,-3.1,28.4,1.4,-1.4,.,.
Cc1ccc(NC(C(=O)c2ccccc2)c2ccccc2)cc1 (stereo unspecified),-2.9,.,4.0,1.8,.,.,.,.
Clc1ccc(/C=C/c2nc3ccccc3[nH]2)c(Cl)c1,i,0.0,62.9*,16.0,7.0,-45.0,59.6*,43.6*
CN(C)CCNS(=O)(=O)c1ccc2c3c(cccc13)C(=O)N2,-0.5,2.8,43.2*,17.1,-49.0,-3.5,-7.2,-4.2
CC(C)N(C(=O)[C@H]1C[C@H](CC(=O)NCCN2CCOCC2)C(=O)N2CCc3c([nH]c4cc(-c5ccco5)ccc34)[C@]12C)C(C)C,-0.4,.,35.8*,4.3,.,.,150.5*,123.9*
COc1cc2c(cc1OC)CN(CC(O)c1ccccc1)CC2 (stereo unspecified),-0.3,1.9,57.4*,8.3,-100.5,-1.5,40.9*,33.0*
CCc1nnc(NC(=O)C2CCN(S(=O)(=O)Cc3ccccc3)CC2)s1,i,-0.1,34.6*,0.8,.,2.0,86.0*,68.8*
CCn1c(=O)cc(OCC(=O)NCCCN2CCCC2=O)c2ccccc21,-0.4,-1.3,-0.6,8.7,-3.8,7.6,.,.
SMILES,BH1578 lux ind,Mtb UGM inh,Mtb FBA inh,GDH-TPI counter-1,RecA splice inh,Rv3671c inh,Mtb FBA inh conf,GDH-TPI counter-2
CCS(=O)(=O)Nc1ccc(C2=NN(S(C)(=O)=O)C(c3cccs3)C2)cc1 (stereo unspecified),0.9,-2.9,93.2*,0.0,-1.4,-3.7,56.9*,44.6*
O=C(Nc1cccnc1)c1cc2c(s1)-c1ccccc1OC2,-0.3,0.4,73.4*,37.1*,-37.2,-72.8,70.7*,53.6*
COc1ccc(-c2oc3ccccc3c(=O)c2OCC(=O)O)cc1,-0.6,7.4,98.4*,35.0*,-3.2,5.3,+,163.3*
COc1ccc(-c2cc(CNc3nc4cc(-c5ccccc5C)sc4c(=O)n3C)on2)cc1,0.1,.,-0.9,2.6,.,.,.,.
CC1CCN(C(c2cc3cc4c(cc3[nH]c2=O)OCO4)c2nnnn2CC2CCCO2)CC1 (stereo unspecified),-0.4,1.2,3.5,6.5,-4.3,1.6,.,.
Cc1cc(=O)oc2cc(NC(=O)C(CCCN=C(N)N)NC(=O)OCc3ccccc3)ccc12 (stereo unspecified),-0.6,1.7,37.1*,18.4,6.2,.,38.3*,22.9*
N#C/C(=C/c1ccc(CNS(=O)(=O)c2ccccc2)o1)C(=O)NCc1ccccc1,-0.2,-1.6,-0.5,29.5,4.3,-2.1,.,.
c1ccc2c(-c3cc(NCc4ccncc4)n4nccc4n3)cccc2c1,-0.6,.,4.1,9.3,.,.,.,.
CC1=C(C(=O)N(C)C)CC(CC(=O)NCCCCc2ccccc2)C(=O)N1CCCN1CCCC1=O (stereo unspecified),-0.4,.,-0.7,0.9,.,.,.,.
CCN(C(=O)c1cnc(NC(C)C)cc1C(F)(F)F)c1ccc(Cl)cc1Cl,i,4.9,50.6*,10.3,6.2,5.3,85.2*,62.1*
CCOC(=O)c1c(-c2ccccc2Cl)cn2ccccc12,0.2,-0.7,61.2*,12.4,17.1,2.3,73.7*,68.0*
COc1ccc2[nH]c3c(c2c1)CCN1C(=O)N([C@@H](C)C(=O)NCCc2ccc(F)cc2)C(=O)[C@]31C,-0.4,3.0,1.0,9.8,-1.7,-11.0,.,.
